The record followed here is article PMC7862700, “An all-to-all approach to the identification of sequence-specific readers for epigenetic DNA modifications on cytosine”.

What all share (assay): DAPPL (digital affinity profiling via proximity ligation, sequencing); 10 mM Tris-HCl pH 7.5, 50 mM NaCl, 1 mM DTT, 4% glycerol, room temperature, 30 min; GST-TFs on glutathione beads, 16-mer random dsDNA library, 0.1% formaldehyde crosslink after washing; high values mean tight binding
For assay [1], the target named is T1, FLI1 (Homo sapiens, UniProt Q01543 1-452).
T1 sequence: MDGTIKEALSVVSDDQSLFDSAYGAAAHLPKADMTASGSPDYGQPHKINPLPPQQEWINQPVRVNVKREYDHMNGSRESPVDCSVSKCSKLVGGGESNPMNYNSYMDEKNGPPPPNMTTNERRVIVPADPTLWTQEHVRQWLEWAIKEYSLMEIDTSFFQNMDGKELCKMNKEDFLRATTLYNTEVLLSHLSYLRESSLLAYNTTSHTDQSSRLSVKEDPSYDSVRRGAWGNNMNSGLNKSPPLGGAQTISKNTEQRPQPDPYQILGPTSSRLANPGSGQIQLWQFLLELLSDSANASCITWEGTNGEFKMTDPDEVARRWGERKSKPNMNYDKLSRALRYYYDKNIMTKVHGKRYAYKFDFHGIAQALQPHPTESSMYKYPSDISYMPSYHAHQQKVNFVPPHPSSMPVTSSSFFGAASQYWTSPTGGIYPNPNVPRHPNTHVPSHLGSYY
The following applies: protein: recombinant; tags: N-terminal GST; dsDNA, one strand shown. In a few lines:
(§1)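 In yeast, human transcription factors were expressed with a GST fusion, then pulled down on glutathione beads and given DNA barcodes. Pooled with a tag-only sample, they were exposed to 200 nmole of a 16-mer random double-stranded DNA library (Tris/NaCl/DTT/glycerol buffer, room temperature, 30 min), washed, crosslinked with 0.1% formaldehyde, proximity-ligated using BsaI/T4 ligase for 1 h at 37 °C, PCR-amplified and read on an Illumina NextSeq500. Each hexamer's frequency of reads for a factor, divided by the matching frequency for the tag-only sample, gives the binding signal.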

The target in assay [2] is T2, ELK1 (Homo sapiens, UniProt P19419 1-428).
T2 sequence: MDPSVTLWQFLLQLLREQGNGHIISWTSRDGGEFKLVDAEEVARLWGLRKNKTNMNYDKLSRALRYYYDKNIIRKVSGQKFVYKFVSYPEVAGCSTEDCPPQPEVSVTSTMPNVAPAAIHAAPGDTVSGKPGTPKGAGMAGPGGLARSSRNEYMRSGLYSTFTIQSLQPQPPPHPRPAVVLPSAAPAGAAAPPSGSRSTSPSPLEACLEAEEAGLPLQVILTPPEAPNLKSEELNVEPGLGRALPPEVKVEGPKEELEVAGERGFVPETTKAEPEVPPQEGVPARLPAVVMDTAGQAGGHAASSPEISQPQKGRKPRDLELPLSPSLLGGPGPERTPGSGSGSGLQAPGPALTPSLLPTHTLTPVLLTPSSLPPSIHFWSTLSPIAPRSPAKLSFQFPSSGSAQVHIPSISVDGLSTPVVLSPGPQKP
The following applies: protein: recombinant; tags: N-terminal GST; dsDNA, one strand shown. In short, it runs like this: as §1

The target of assay [3] is T3, GABPA (Homo sapiens, UniProt Q06546 1-454).
T3 sequence: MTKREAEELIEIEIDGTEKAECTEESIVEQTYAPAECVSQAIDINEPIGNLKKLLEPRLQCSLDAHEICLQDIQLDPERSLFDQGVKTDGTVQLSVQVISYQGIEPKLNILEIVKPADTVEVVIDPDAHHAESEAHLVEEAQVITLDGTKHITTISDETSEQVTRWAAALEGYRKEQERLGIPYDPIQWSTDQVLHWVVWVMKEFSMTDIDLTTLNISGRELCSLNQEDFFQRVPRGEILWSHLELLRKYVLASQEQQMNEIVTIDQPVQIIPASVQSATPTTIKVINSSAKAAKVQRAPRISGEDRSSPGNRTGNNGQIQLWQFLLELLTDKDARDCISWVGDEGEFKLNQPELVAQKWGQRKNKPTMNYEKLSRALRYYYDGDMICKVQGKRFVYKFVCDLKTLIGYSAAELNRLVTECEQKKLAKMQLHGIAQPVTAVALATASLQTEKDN
The following applies: protein: recombinant; tags: N-terminal GST; dsDNA, one strand shown. In short, it runs like this: as §1

The target in assay [4] is T4, ERG (Homo sapiens, UniProt P11308 1-479).
T4 sequence: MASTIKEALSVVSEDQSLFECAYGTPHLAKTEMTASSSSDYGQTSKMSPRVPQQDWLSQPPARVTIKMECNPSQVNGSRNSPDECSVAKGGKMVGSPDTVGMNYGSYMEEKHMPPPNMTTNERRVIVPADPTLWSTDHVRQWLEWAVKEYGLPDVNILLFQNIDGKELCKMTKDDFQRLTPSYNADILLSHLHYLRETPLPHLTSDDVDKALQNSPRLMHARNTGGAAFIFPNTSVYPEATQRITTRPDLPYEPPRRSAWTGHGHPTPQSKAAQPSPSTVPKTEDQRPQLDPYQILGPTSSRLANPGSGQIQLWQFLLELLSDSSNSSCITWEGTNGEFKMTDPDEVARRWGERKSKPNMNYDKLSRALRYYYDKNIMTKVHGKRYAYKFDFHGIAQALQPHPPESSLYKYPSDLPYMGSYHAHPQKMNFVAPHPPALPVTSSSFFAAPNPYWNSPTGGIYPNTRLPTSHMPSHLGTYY
To be noted: protein: recombinant; tags: N-terminal GST; dsDNA, one strand shown. In short, it runs like this:
as §1

Assay [5] deals with ELF1 (Homo sapiens, UniProt P32519 1-619). The following applies: protein: recombinant; tags: N-terminal GST; dsDNA, one strand shown. In a few lines:
as §1

Assay [6] concerns the target T5, EHF (Homo sapiens, UniProt Q9NZC4 1-300).
T5 sequence: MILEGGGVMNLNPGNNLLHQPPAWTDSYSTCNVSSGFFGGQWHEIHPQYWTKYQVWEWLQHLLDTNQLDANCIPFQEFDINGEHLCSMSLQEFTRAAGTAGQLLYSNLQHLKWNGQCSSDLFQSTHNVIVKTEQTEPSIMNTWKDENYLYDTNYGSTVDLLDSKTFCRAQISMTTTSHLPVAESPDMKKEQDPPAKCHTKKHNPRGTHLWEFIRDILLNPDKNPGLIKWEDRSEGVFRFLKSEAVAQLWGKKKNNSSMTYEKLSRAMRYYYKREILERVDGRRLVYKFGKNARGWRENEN
The following applies: protein: recombinant; tags: N-terminal GST; dsDNA, one strand shown. In a few lines:
as §1

Assay [7] concerns the target SPI1 (Homo sapiens, UniProt P17947 1-270). The following applies: protein: recombinant; tags: N-terminal GST; dsDNA, one strand shown. In a few lines: as §1
The target in assay [8] is SPIB (Homo sapiens, UniProt Q01892 1-262). The following applies: protein: recombinant; tags: N-terminal GST; dsDNA, one strand shown. In a few lines:
as §1

Assay [9] concerns the target T6, ELK3 (Homo sapiens, UniProt P41970 1-407).
T6 sequence: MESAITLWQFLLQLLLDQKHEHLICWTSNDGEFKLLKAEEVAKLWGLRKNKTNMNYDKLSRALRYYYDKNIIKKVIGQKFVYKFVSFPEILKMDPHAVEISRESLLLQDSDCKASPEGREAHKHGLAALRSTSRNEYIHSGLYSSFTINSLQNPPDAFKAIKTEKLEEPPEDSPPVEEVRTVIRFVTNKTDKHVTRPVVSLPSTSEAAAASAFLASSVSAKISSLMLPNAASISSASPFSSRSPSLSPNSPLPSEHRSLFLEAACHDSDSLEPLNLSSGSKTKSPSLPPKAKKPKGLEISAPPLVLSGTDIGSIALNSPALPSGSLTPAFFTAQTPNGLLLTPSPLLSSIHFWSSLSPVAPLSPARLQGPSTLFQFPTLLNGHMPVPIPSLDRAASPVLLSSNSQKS
To be noted: protein: recombinant; tags: N-terminal GST; dsDNA, one strand shown. In a few lines: as §1

For assay [10], the target named is T7, FEV (Homo sapiens, UniProt Q99581 1-238).
T7 sequence: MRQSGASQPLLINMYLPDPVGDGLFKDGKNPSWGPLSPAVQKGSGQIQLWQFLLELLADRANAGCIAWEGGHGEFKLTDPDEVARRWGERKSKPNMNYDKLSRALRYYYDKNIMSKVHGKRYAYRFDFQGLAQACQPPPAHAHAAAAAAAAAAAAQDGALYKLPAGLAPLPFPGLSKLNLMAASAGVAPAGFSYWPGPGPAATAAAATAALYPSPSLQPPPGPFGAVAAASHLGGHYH
To be noted: protein: recombinant; tags: N-terminal GST; dsDNA, one strand shown. In short, it runs like this: as §1

The target of assay [11] is ETV5 (Homo sapiens, UniProt P41161 1-510). To be noted: protein: recombinant; tags: N-terminal GST; dsDNA, one strand shown. In a few lines:
as §1

Assay [12] deals with HSF1 (Homo sapiens, UniProt Q00613 1-529). To be noted: protein: recombinant; tags: N-terminal GST; chain copies: 3; dsDNA, one strand shown. In short, it runs like this: as §1
Assay [13] has as its target T8, SPIC (Homo sapiens, UniProt Q8N5J4 1-248).
T8 sequence: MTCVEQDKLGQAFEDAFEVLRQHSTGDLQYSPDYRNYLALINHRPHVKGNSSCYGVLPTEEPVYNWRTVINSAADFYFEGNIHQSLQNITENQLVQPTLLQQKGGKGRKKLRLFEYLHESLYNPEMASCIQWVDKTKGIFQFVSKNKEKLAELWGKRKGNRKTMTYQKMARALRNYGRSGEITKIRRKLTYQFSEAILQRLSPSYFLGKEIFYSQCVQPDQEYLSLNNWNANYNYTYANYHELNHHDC
To be noted: protein: recombinant; tags: N-terminal GST; dsDNA, one strand shown. In a few lines:
as §1

For assay [14], the target named is ELF4 (Homo sapiens, UniProt Q99607 1-663). To be noted: protein: recombinant; tags: N-terminal GST; dsDNA, one strand shown. In short, it runs like this: as §1
Assay [15] has as its target T9, ELK4 (Homo sapiens, UniProt P28324-2 1-405).
T9 sequence: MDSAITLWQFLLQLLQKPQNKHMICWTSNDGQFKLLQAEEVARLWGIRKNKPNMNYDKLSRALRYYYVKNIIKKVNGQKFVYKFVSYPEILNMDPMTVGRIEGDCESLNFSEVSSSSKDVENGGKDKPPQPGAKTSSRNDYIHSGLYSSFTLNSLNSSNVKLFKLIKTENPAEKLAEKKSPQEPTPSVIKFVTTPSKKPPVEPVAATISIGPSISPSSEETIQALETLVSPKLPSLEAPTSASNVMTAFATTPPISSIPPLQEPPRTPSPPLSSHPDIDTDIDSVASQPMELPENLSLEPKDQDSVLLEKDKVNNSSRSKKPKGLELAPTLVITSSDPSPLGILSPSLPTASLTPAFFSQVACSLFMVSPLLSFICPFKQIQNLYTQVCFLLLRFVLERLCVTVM
To be noted: protein: recombinant; tags: N-terminal GST; dsDNA, one strand shown. In a few lines: as §1

Assay [16] has as its target T10, ETV2 (Homo sapiens, UniProt O00321 1-342).
T10 sequence: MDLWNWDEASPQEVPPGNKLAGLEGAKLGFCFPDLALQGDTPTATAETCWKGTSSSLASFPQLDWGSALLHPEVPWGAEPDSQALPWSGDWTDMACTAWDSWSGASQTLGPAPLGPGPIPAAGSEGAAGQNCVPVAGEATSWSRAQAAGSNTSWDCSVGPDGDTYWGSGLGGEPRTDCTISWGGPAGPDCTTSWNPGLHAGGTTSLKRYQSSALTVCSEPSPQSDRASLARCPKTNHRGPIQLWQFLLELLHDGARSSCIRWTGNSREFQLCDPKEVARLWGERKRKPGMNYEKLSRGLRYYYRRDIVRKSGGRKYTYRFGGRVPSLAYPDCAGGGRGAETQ
To be noted: protein: recombinant; tags: N-terminal GST; dsDNA, one strand shown. In short, it runs like this: as §1

Assay [17] addresses T11, ELF3 (Homo sapiens, UniProt P78545 1-371).
T11 sequence: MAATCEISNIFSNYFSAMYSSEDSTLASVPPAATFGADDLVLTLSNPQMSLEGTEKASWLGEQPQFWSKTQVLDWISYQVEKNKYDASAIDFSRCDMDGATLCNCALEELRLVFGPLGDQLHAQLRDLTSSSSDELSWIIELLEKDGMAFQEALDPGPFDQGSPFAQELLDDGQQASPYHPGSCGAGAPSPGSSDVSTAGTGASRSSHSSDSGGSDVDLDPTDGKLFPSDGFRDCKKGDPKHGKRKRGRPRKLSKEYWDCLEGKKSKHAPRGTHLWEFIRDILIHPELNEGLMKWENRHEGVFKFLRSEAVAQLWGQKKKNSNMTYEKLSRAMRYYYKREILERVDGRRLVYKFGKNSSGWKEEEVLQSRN
To be noted: protein: recombinant; tags: N-terminal GST; dsDNA, one strand shown. In a few lines:
as §1

The target in assay [18] is CRX (Homo sapiens, UniProt O43186 1-299). The following applies: protein: recombinant; tags: N-terminal GST; dsDNA, one strand shown. In a few lines:
as §1

Assay [19] deals with ETV1 (Homo sapiens, UniProt P50549 1-477). The following applies: protein: recombinant; tags: N-terminal GST; dsDNA, one strand shown. In a few lines: as §1
Sequence of ETV1 (P50549 whole entry): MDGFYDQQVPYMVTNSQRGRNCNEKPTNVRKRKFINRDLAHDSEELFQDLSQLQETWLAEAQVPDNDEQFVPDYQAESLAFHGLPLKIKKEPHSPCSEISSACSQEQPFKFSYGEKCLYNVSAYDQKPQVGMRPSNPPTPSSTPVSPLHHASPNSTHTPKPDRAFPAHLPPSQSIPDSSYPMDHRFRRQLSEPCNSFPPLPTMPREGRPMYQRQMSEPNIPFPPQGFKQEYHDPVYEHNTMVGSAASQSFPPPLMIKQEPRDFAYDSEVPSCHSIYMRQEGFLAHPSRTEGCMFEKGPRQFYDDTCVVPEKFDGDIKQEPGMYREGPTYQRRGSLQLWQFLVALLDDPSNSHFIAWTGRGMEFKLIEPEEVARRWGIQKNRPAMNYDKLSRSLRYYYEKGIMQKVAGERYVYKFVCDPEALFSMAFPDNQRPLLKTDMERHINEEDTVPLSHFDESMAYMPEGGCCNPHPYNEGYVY

Sequence of ELF4 (Q99607 whole entry): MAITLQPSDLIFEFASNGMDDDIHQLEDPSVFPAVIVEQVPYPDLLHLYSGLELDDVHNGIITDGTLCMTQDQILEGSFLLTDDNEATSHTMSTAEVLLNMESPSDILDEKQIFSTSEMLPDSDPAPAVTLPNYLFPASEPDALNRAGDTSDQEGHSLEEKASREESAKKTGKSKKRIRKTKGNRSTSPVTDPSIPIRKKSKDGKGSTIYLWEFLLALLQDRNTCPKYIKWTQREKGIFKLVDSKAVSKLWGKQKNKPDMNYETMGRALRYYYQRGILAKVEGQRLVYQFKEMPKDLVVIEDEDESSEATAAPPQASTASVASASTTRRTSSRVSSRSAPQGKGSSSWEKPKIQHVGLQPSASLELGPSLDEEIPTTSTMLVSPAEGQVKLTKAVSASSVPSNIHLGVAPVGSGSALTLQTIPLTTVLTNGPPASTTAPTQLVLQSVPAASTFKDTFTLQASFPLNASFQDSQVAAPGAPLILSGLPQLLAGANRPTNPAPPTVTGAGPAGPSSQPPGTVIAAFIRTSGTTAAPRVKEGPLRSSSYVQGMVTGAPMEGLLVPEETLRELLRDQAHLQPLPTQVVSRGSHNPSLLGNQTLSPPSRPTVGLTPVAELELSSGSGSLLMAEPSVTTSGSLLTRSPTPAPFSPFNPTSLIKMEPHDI
Sequence of HSF1 (Q00613 whole entry): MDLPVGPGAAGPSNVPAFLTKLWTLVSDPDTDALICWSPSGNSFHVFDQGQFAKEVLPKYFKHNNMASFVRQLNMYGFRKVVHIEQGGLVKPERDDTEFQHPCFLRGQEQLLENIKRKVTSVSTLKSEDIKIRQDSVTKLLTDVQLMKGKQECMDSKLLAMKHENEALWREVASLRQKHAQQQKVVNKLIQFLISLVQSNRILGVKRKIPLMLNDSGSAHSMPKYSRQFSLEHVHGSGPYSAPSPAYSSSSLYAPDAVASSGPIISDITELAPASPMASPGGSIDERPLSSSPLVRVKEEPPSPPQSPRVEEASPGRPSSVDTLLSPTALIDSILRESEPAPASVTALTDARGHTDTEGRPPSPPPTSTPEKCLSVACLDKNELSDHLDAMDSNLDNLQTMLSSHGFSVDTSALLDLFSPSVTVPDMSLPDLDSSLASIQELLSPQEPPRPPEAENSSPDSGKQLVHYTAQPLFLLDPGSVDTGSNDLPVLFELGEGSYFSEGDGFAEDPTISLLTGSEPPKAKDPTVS
Sequence of CRX (O43186 whole entry): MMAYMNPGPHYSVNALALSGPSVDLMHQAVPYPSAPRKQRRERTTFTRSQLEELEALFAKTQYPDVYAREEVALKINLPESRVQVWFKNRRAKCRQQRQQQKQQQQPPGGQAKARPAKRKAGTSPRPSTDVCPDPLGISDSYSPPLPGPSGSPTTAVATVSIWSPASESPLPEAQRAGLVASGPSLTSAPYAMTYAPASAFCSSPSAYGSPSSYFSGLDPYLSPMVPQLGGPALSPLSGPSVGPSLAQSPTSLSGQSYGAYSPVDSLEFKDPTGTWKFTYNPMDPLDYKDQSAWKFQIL
Sequence of ELF1 (P32519 whole entry): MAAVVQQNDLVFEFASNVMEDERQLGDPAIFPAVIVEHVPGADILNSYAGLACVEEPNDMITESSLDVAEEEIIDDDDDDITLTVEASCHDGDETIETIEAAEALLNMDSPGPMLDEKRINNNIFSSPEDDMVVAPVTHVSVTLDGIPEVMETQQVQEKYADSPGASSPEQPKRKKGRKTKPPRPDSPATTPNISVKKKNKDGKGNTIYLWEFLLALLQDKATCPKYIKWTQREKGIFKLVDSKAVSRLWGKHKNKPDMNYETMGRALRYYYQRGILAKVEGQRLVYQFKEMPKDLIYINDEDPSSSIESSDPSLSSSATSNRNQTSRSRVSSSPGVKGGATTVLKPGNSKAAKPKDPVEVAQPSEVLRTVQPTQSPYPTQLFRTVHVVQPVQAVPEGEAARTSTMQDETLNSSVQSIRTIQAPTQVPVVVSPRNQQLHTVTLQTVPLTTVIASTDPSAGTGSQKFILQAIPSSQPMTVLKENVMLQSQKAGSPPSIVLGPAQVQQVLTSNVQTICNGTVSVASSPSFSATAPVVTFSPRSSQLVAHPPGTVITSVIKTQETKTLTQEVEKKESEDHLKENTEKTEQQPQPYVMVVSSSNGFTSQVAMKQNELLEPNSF
Sequence of SPIB (Q01892 whole entry): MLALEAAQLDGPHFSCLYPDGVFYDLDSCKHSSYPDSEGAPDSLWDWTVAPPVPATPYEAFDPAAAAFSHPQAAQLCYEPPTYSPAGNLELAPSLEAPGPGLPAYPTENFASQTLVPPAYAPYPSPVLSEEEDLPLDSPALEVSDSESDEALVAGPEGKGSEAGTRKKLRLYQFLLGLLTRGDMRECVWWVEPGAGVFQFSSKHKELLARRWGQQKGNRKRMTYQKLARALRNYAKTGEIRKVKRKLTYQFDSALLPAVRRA
Sequence of ETV5 (P41161 whole entry): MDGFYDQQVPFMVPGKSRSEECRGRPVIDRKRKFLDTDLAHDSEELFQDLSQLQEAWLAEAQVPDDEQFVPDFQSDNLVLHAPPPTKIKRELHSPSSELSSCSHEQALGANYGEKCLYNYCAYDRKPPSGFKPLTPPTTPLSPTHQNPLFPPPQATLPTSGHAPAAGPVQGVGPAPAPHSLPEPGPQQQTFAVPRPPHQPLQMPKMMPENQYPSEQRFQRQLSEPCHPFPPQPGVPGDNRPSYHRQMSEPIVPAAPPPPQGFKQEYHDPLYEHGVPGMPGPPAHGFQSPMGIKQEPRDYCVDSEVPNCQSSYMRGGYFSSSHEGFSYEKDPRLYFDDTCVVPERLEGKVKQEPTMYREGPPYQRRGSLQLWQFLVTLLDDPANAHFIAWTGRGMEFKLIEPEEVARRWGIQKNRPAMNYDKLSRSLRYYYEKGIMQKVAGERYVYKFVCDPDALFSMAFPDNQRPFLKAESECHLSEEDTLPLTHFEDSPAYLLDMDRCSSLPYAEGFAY

With ATCCCA, the binding signal was 1.07 fold enrichment (6-mer frequency, TF over GST control) in [1]; 1.14 fold enrichment (6-mer frequency, TF over GST control) in assay [2]; 1.15 fold enrichment (6-mer frequency, TF over GST control) in assay [3]; 1.2 fold enrichment (6-mer frequency, TF over GST control) in assay [4]; 1.22 fold enrichment (6-mer frequency, TF over GST control) in assay [5]; 1.15 fold enrichment (6-mer frequency, TF over GST control) in assay [6]. Moreover, the binding signal in assay [7] was 1.03 fold enrichment (6-mer frequency, TF over GST control); in [8], 1.05 fold enrichment (6-mer frequency, TF over GST control); in assay [9], 1.2 fold enrichment (6-mer frequency, TF over GST control); in assay [10] it was 1.14 fold enrichment (6-mer frequency, TF over GST control); in assay [11], 1.11 fold enrichment (6-mer frequency, TF over GST control); in [12] it was 1.34 fold enrichment (6-mer frequency, TF over GST control). For the same sequence, the binding signal in assay [13] is 1.07 fold enrichment (6-mer frequency, TF over GST control); in [14], 1.1 fold enrichment (6-mer frequency, TF over GST control); in [15], 1.13 fold enrichment (6-mer frequency, TF over GST control); in assay [16] it was 1.14 fold enrichment (6-mer frequency, TF over GST control); in assay [17], 1.23 fold enrichment (6-mer frequency, TF over GST control); in assay [18] it was 1.69 fold enrichment (6-mer frequency, TF over GST control). In addition, in [19], the binding signal is 1.09 fold enrichment (6-mer frequency, TF over GST control).
